Results taken from PubChem BioAssay (NCI).
Compounds without any hit were thinned out: in the full panel of roughly 83,000, 20% have a hit.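 Cells were grown in 96-well plates and exposed to the test compound at a single concentration for 48 hours; results are reported as percent growth, with values below 10 considered active.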 Values without a mark were called inactive. Active and inactive are the calls of the source.

system: HT29 colon; test: NCI-60 one-dose screen, 48 h (100 = growth as untreated, 0 = no growth, -100 = all killed); conditions: 10 µM

SMILES	growth
COc1cc(-c2nn3c(/C=C4/C(=O)Nc5ccccc54)c(-c4ccc(C)cc4)nc3s2)cc(OC)c1OC	25.7%
CCCCC/C=C/C(=O)CCc1ccc(O)c(OC)c1	93.1%
Cc1c(Cl)cccc1NC(=O)c1sc2nc3c(cc2c1N)C(=O)CCC3	3.09% (active)
CSc1cc(SC)ncn1	97.3%
O=C(Nc1ccc(CN2CCc3nc4cc(O)c(O)cc4cc32)cc1)c1ccc(Cl)c(Cl)c1	109%
COc1ccc(-c2cc(/C=C/C(=O)c3cc(OC)c(OC)c(OC)c3)[nH]n2)cc1OC	-53.9% (active)
O=C1NC(=O)N(Cc2ccccc2)CC1Br (stereo unspecified)	77.3%
O=C(Nc1ccncc1)C(=O)c1cn(S(=O)(=O)c2cccc(Cl)c2)c2ccccc12	29%
CCOC(=O)C(=Cc1ccc(Br)cc1)C(=O)OCC	-64% (active)
COc1cc(-c2cc(/C=C3\C(=O)Nc4ccc(Cl)cc43)[nH]n2)cc(OC)c1OC	24.2%
CC(C)(C)NC/C(=C\c1ccccc1)C(=O)c1ccccc1	-46.1% (active)
Cc1cc(N(CCCNc2ccnc3cc(Cl)ccc23)Cc2cccs2)nc(Cl)n1	7.06% (active)
Nc1nc(N)c2c(ccc3nccc32)[nH]1	27%
CCCC(F)C(=O)O (stereo unspecified)	97.5%
Cn1c(N)c(N=Nc2ccc(S(=O)(=O)Nc3nccs3)cc2)c(=O)n(C)c1=O	107%
COc1cc(-c2cc(/C=C/C(=O)c3ccc(Cl)c(Cl)c3)[nH]n2)cc(OC)c1OC	58.3%
